Reference: PubChem BioAssay AID624297 (National Center for Advancing Translational Sciences (NCATS), 2012)
Hit rate of the full screen: of about 340,000 compounds, about 6,200 (1.8%) were called active. Another 10% or so got no clear call; they are omitted. The call rests on the fitted dose curve; in most records, active means well fitted activation curve with a large enough effect; inconclusive means small, poorly fitted or top-dose-only effect; inactive means no such curve, though single readings can be large or run the other way. Shown is part of a subset that was picked to be rich in actives.

experiment: A quantitative high throughput screen for small molecules that induce DNA re-replication in SW480 colon adenocarcinoma cells.; further: nearly all actives have a fitted effect of over 55% in size; on re-replication activation: % of control where 0% means no effect; conditions: Hoechst DNA content imaging, 48 h; series mostly up to 46.1 µM
Summary of the method: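 DNA re-replication was detected as more nuclei of elevated Hoechst intensity after 48 hr exposure to compound (23 nL pinned per well of 250 cells).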
Potency means the concentration at half of the fitted maximal effect.

Potency, inactive:
CN1CCN(/N=C/c2ccc(-c3ccc([N+](=O)[O-])cc3)o2)CC1, Cc1nnc2n1N=C(c1ccccc1)CS2, O=C(NCCc1ccc(F)cc1)c1ccc2nccnc2c1, Cc1ccc(OCCNC(=O)c2cccc(S(=O)(=O)N3CCN(Cc4ccccc4)CC3)c2)cc1, CCC(=O)Nc1ccc2nc(C)n(Cc3ccccc3Cl)c(=O)c2c1, Cn1c(CC(=O)NNC(=O)c2ccccc2F)nc2ccccc21, CCOC(=O)c1c(C)[nH]c(C)c1S(=O)(=O)N(C)CC(=O)Nc1ccccc1C, Cc1cc(C(=O)Nc2nnc(C3CC3)s2)c(C)s1, O=C(Cc1cccc2ccccc12)NCCC1=CCCCC1, O=C(OCC(=O)N1CCN(C(=O)c2ccco2)CC1)c1c(Cl)cccc1Cl, Cc1ccc(S(=O)(=O)Cc2cc(-c3ccc(Cl)cc3)no2)cc1, O=C(Cc1ccc(Cl)cc1)NC1CCS(=O)(=O)C1 (stereo unspecified), FC(F)(F)c1ccc(-c2cccc3c2C2CC3CCN2Cc2ccccc2)cc1 (stereo unspecified), Cc1ccc(C(=O)Nc2ccccc2-c2ccccc2)cc1S(=O)(=O)Nc1ccccc1, Cc1ccc(Nc2c(O)nc[nH]c2=O)cc1C, COc1cccc(C(=O)NC(=O)Nc2nc(C)cc(C(F)(F)F)n2)c1, CCN(CC)CCCNC(=O)c1cc2c(=O)[nH]c3ccc(C)cc3c2s1, Cc1cccc(CC2(O)C(=O)Nc3ccccc32)n1 (stereo unspecified), O=c1c2ccccc2ncn1CCc1ccncc1, CC(=O)NC(=O)c1ccccc1O, CC1=Nn2c(nnc2-c2ccccc2)SC1, CCN(CC)S(=O)(=O)c1ccc(N2CCOCC2)c(NC(=O)c2ccc(=O)n(C)n2)c1, Cc1ccc(NC(=O)NC2CCCCC2)cc1S(=O)(=O)N1CCOCC1, O=C(Oc1ccc(Br)cc1)c1cccnc1, CSCCC(NC(=O)c1ccccc1)C(=O)N1CCN(Cc2ccc(Cl)cc2)CC1 (stereo unspecified), COc1cccc2oc(CCc3ccccc3)cc(=O)c12, COc1ccc(C(=O)COC(=O)c2c(C)noc2C)cc1Cl, Cc1ccc(-n2c(=O)c(C#N)cc3c(=O)n4ccccc4nc32)cc1C, O=C(NN=Cc1ccc(N2CCOCC2)cc1)c1cc2ccccc2cc1O, Cc1cc(C)c(C#N)c(N2CCC(C(N)=O)CC2)n1, CC1CCC(NC(=O)C2c3ccccc3C(=O)N2Cc2ccc3c(c2)OCO3)CC1 (stereo unspecified), O=C(O)CC1=C(Nc2ccccc2)C(=O)N(c2ccccc2)C1c1ccc(Cl)cc1 (stereo unspecified), O=C1c2ccccc2C(=O)N1CCCCCCN1C(=O)c2ccccc2C1=O, CC(Nc1ccc([N+](=O)[O-])cc1[N+](=O)[O-])c1ccccc1 (stereo unspecified), COc1ccc2[nH]cc(/C=C(/C#N)S(=O)(=O)c3ccccc3)c2c1, CCOc1ccc(S(=O)(=O)NCCSc2ccccc2)cc1, COc1ccc2oc(=O)cc(-c3cc4ccccc4o3)c2c1, C(#CCN1CCOCC1)CCCN1CCOCC1, CCCN(C(=O)COC(=O)CNS(=O)(=O)c1ccc(NC(C)=O)cc1)C1CCS(=O)(=O)C1 (stereo unspecified), O=C(c1nnc(-c2ccc(Cl)cc2)o1)C1CCCC1, Cn1cnnc1SCc1nnc(-c2ccccc2Br)o1, COc1ccc(OCc2cn3c(C)cc(C)nc3n2)cc1, O=C(CN1CCN(S(=O)(=O)/C=C/c2ccccc2)CC1)NC(=O)NCc1ccco1, CC1CCCN(C(=O)Cn2c(=O)oc3cc(S(=O)(=O)N4CCCCC4C)ccc32)C1 (stereo unspecified), COC(=O)c1ccccc1NC(=O)Cc1ccccc1OC, COc1cccc(NC(=O)c2ccc(Cn3cc([N+](=O)[O-])cn3)o2)c1, O=C(O)C(CCc1ccccn1)c1ccccc1 (stereo unspecified), O=C(c1ccc(N2CCOCC2)c([N+](=O)[O-])c1)N1CCN(c2ccccc2F)CC1, COc1cc(OC)cc(C(=O)NCC(=O)OCC(=O)NC(C)CCc2ccccc2)c1 (stereo unspecified), Cc1ccc(C(=O)N/N=C/c2cccc3ccccc23)cn1, Cc1ccc2[nH]c(=O)c(CC(=O)O)c(-c3ccccc3)c2c1, O=C(Nc1c[nH]c(=O)[nH]c1=O)OCc1ccccc1, O=C(CCC(=O)N1CCN(S(=O)(=O)c2ccc(Cl)cc2)CC1)NCc1cccc(C(F)(F)F)c1, C=CCn1c(SCc2ccccc2)nc2c1c(=O)[nH]c(=O)n2C, O=C(CN1C(=O)NC2(CCCC2)C1=O)OCCOc1ccc(F)cc1, COc1ccc(C(=O)NCC(=O)N/N=C/c2cccnc2)cc1, CCOc1ccc(CCNC(=O)COC(=O)C2CCN(S(=O)(=O)c3ccccc3)CC2)cc1OCC, C=CCSc1nc(Cc2ccc(Cl)cc2)nc2ccccc12, O=C(Cc1ccc([N+](=O)[O-])cc1)NCCc1ccc2c(c1)OCO2, CC(C)(C)OC(=O)c1c(N)n(CCCN2CCCC2=O)c2nc3ccccc3nc12, C=CC[C@@H](CC(=O)N[C@@H](CO)Cc1ccccc1)C(=O)NCCOC(=O)[C@@H](CC=C)CC(=O)OC(C)(C)C, Cc1ccc(S(=O)(=O)c2cc3c(=O)n4cccc(C)c4nc3n(CCc3ccccc3)c2=N)cc1C, O=C(CSc1cccc[n+]1[O-])c1ccc(Cl)cc1, Cc1cc2c(cc1C)NC1(C[C@H]3CCC(=O)N4CC[C@@H](C1)[C@@H]34)C(=NC(C)(C)CC(C)(C)C)N2 (stereo partly specified), CN1CCN(S(=O)(=O)c2ccc(NC(=S)NC(=O)C3CC3)cc2)CC1, C[C@H](NC(=O)OC(C)(C)C)c1nnc(SCC(=O)Nc2ccc(Br)cc2)o1, CCC(=O)/C(=C(/O)c1ccccc1)c1nc2ccccc2[nH]1, Cc1cccc(C)c1NC(=O)C(c1ccccc1)N1CC(=O)Nc2ccccc21 (stereo unspecified), COC(=O)Cc1c(O)ccn(Cc2cccc(C(F)(F)F)c2)c1=O, Cc1cc(Cl)nc(NC(=O)Nc2cccc(Cl)c2)n1, O=C(CNC(=O)c1cc(S(=O)(=O)N2CCOCC2)ccc1N1CCCC1)Nc1ccc(F)c(F)c1, Cn1c(N)cc(=O)n(C)c1=S, NC(=O)c1ncn([C@@H]2O[C@H](CNCc3cnc(N4CCOCC4)s3)[C@@H](O)[C@H]2O)n1, CC1CCCCC12NC(=O)N(CC(=O)N1CCN(c3ccccc3)CC1)C2=O (stereo unspecified)

Potency, active:
O=C(Nc1cccc(Cl)c1N1CCOCC1)c1ccc2c(c1)OCCO2 2.31 µM, O=C(CCN1CCCCC1)N=Nc1c(O)[nH]c2ccccc12 18.4 µM, CCOC(=O)CSC1=C(C#N)C(c2sccc2C)CC(=O)N1 (stereo unspecified) 5.01 µM, CCCNC(=O)c1c(N)n(-c2ccc(S(N)(=O)=O)cc2)c2nc3ccccc3nc12 0.82 µM, CCCCCOc1ccc(CSC2=NCCN2)cc1[N+](=O)[O-] 5.8 µM, COc1cc(C2/C(=C(\O)c3ccc4c(c3)CC(C)O4)C(=O)C(=O)N2Cc2ccco2)ccc1O (stereo unspecified) 0.517 µM, Cc1ccnc(NC(=O)C2CCN(S(=O)(=O)c3c(C)c(C)cc(C)c3C)CC2)c1 16.4 µM, CCOC(=O)CC(=O)CSc1nc(-c2ccccc2)cc(-c2ccc(Cl)cc2)c1C#N 20.6 µM, O=C(Nc1nnc(Cc2ccc(Cl)cc2)s1)c1cccnc1 18.4 µM, Cc1nnnn1/C(=C\c1ccccc1)C(=O)OCC(=O)N1CC2(C)CC1CC(C)(C)C2 (stereo unspecified) 18.4 µM, O=C(NCCC1CCCCN1S(=O)(=O)c1cccs1)C(=O)Nc1ccc(F)cc1F (stereo unspecified) 11.2 µM, CCOC(=O)c1ccc(N/C(=N/S(=O)(=O)c2ccccc2)c2ccccc2)cc1 20.6 µM, CCOc1cccc(-n2nnnc2-c2ccc(OC)cc2)c1 13 µM, O=C(Nc1ccc(NC(=O)c2ccco2)c(Cl)c1)c1cccc([N+](=O)[O-])c1 0.651 µM, CCOc1ccc(NC(=O)CSc2nc3ccccc3c(=O)n2Cc2cccs2)cc1 1.64 µM, O=C(CSc1cccc[n+]1[O-])c1ccc(-c2ccccc2)cc1 2.82 µM, CCN1CCN(c2cc3nc(C)n(Cc4ccccc4)c(=O)c3cc2NC(=O)c2ccccc2F)CC1 8.2 µM, Cc1ccn(CC(=O)N2N=C(C(F)F)CC2(O)C(F)F)n1 (stereo unspecified) 0.517 µM, c1ccc(C(=NNc2nc3ccccc3s2)c2ccccn2)cc1 0.259 µM, O=C1/C(=C\c2ccc([N+](=O)[O-])cc2)CS(=O)(=O)C/C1=C/c1ccc([N+](=O)[O-])cc1 4.11 µM

re-replication activation, inactive:
CC[C@]12c3[nH]c4cc(CCC(=O)N(C)C)ccc4c3CCN1C(=O)[C@@H](CC(=O)NCC13CC4CC(CC(C4)C1)C3)C[C@@H]2C(=O)N1CCN(C(=O)C2CC2)CC1 -2.17% [at 9.22 µM], COc1cc2c(-c3ccc4c(c3)OCO4)c(-c3ccsc3)oc(=O)c2cc1OC -0.829% [at 9.22 µM]
